Laboratory results published in PubChem BioAssay (EPA / NIEHS).
Results filed as inconclusive are left out. Some structures have more than one record in an assay (separate samples or runs), and their calls can disagree. Active and inactive are the calls of the source. Rule for the calls: active = hit-call score of the fitted dose curve at least 0.9, where 1 is the maximum; inconclusive = response in the unintended direction; inactive = score below 0.9.

Experiments:
NCBI gene 100848466 = assay: NVS_NR_bPR: NovaScreen (NVS) Nuclear Receptor Binding Assay for bovine Progextron Receptor (PR) (AID 2283343);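 for AC50: actives lower bound radioligand signal below DMSO meaning displacement of the label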
In short: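 Membranes from bovine uterus; radiolabelled ligand plus test chemical; 18 h; scintillation read-out. Activity = signal loss vs DMSO. Primary: 25 uM, duplicate; secondary: concentration series.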

[1] = molecular target: Estrogen receptor (Homo sapiens) (UniProt P03372); assay: OT_ER_ERaERa_1440: Odyssey Thera (OT) 24-hour HEK293T Protein-Complementation Assay for Estrogen Receptor-alpha/-alpha Homodimer (AID 2283349);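 note: hits raise fluorescence above DMSO for agonists and antagonists alike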
In short: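 Protein-fragment complementation between two human ERα ligand-binding domains (aa 310-547) in stably transfected HEK293T cells was monitored after 24 h treatment, using fluorescence intensity relative to vehicle controls.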

[2] = molecular target: Estrogen receptor (Homo sapiens) (UniProt P03372); assay: OT_ER_ERaERa_0480: Odyssey Thera (OT) 8-hour HEK293T Protein-Complementation Assay for Estrogen Receptor-alpha/-alpha Homodimer (AID 2283351);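 note: rise in fluorescence from reassembled reporter fragments on ERα LBD homodimer in nucleus or whole cell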
In short: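 HEK293T cells stably expressing the human ERα ligand-binding domain (aa 310-547) as a homodimer PCA were dosed with compound for 8 h. Gain of fluorescence intensity versus DMSO vehicle was read by laser scanning cytometry.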

[3] = molecular target: T1, Estrogen receptor (Homo sapiens) + Estrogen receptor beta (Homo sapiens) (UniProt P03372+Q92731); assay: OT_ER_ERaERb_0480: Odyssey Thera (OT) 8-hour HEK293T Protein-Complementation Assay for Estrogen Receptor-alpha/-beta Heterodimer (AID 2283352)
In short: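 Compound added to HEK293T cells carrying split-reporter-tagged ER-alpha and ER-beta LBDs, incubated 8 hours, then imaged by laser scanning cytometer. Signal rise in nucleus, or nucleus and cytoplasm, over vehicle was fitted in the positive direction.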

[4] = molecular target: T1, Estrogen receptor (Homo sapiens) + Estrogen receptor beta (Homo sapiens); assay: OT_ER_ERaERb_1440: Odyssey Thera (OT) 24-hour HEK293T Protein-Complementation Assay for Estrogen Receptor-alpha/-beta Homodimer (AID 2283356);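 note: heteromer of ER alpha and ER beta binding domains; hits raise reporter fluorescence and both agonists and antagonists give an increase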
In short: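 Stable HEK293T PCA line, ERα LBD 310-547 + ERβ LBD 263-489 fused to reporter fragments; 24 h treatment; fluorescence read by laser scanning cytometry; positive fitting direction relative to DMSO.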

PGR (gene 5241) = PGR (gene 5241) (UniProt P06401); assay: NVS_NR_hPR: NovaScreen (NVS) Nuclear Receptor Binding Assay for human Progestron Receptor (PR) (AID 2283360);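 note: active means loss of bound radioligand signal versus DMSO baseline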
In short: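 Competitive displacement of a labelled radioligand from T47D-derived receptor protein is measured in a cell-free format. Initial testing uses 25 uM in duplicate, with positive and negative controls on every plate.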

[5] = molecular target: bovine Gamma-Aminobutyric Acid Type A Receptor Agonist (GABAR Agonist), GABRA1 (gene 780973) (UniProt P08219); assay: NVS_LGIC_bGABAR_Agonist: NovaScreen (NVS) Ligand-Gated Ion Channel Assay for bovine Gamma-Aminobutyric Acid Type A Receptor Agonist (GABAR Agonist) (AID 2283338)
In short: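 Radioligand binding to bovine cerebellar membranes in agonist format, read by filter-based scintillation counting after 1 h. Primary screen in duplicate at 25 uM, with actives followed in concentration series. Gain of signal versus DMSO.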

[6] = molecular target: Estrogen receptor (Homo sapiens) (UniProt P03372); assay: NVS_NR_hER: NovaScreen (NVS) Nuclear Receptor Binding Assay for human Estrogen Receptor (ER) (AID 2283348)
In short: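 Scintillation signal from bound radioligand was measured 18 hours after chemical addition to cell-free MCF7 protein extracts, with DMSO as baseline. Activity was scored as signal loss; compounds ran first at 25 uM in duplicate.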

[7] = molecular target: human Peroxisome Proliferator-activated Receptor alpha (PPARa), PPARA (gene 5465) (UniProt Q07869); assay: NVS_NR_hPPARa: NovaScreen (NVS) Nuclear Receptor Binding Assay for human Peroxisome Proliferator-activated Receptor alpha (PPARa) (AID 2283359);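 note: activity means loss of TR-FRET signal versus DMSO baseline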
In short: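 Chemicals were first screened in duplicate at 25 uM, and active ones were retested across concentration series. Binding was monitored by TR-FRET one hour after dosing, with decreased signal against DMSO counted as activity.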

[8] = molecular target: Androgen Receptor/SRC-1 Co-activator, AR (gene 367) (UniProt P10275); assay: OT_AR_ARSRC1_0480: Odyssey Thera (OT) 8-hour HEK293T Protein-Complementation Assay for Androgen Receptor/SRC-1 Co-activator (AID 2283354);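 note: hits raise the complementation signal above DMSO so AC50 marks enhancers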
In short: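 Measures AR/SRC-1 binding by Venus YFP fragment complementation in HEK293T stable lines at 8 h post-dose. Imaging quantifies the 488nm nucleus/cytoplasm ratio in ≥400 cells; DMSO defines baseline.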

[9] = molecular target: Estrogen receptor beta (Homo sapiens) (UniProt Q92731); assay: OT_ER_ERbERb_0480: Odyssey Thera (OT) 8-hour HEK293T Protein-Complementation Assay for Estrogen Receptor-beta/-beta Homodimer (AID 2283357);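 note: active means signal gain over DMSO baseline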
In short: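 Cells (HEK293T, stable ER-beta LBD PCA pair) are treated 8 hours, fixed and Draq5-stained; signal is fluorescence intensity increase relative to vehicle, fitted in the gain direction.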

[10] = molecular target: human Constitutive Androstane Receptor (CAR), NR1I3 (gene 9970) (UniProt Q14994); assay: NVS_NR_hCAR_Antagonist: NovaScreen (NVS) Nuclear Receptor Binding Assay for human Constitutive Androstane Receptor Antagonism (CAR) (AID 2283344)
In short: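 Cell-free TR-FRET binding read 1 h after dosing, antagonist mode; loss of signal versus DMSO baseline. Primary screen in duplicate at a single 25 uM; actives retested in concentration series.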

[11] = molecular target: Retinoic acid receptor alpha (Homo sapiens) (UniProt P10276); assay: NVS_NR_hRAR_Antagonist: NovaScreen (NVS) Nuclear Receptor Binding Assay for human Retinoic Acid Alpha Receptor Antagonism (RAR) (AID 2283358)
In short: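 TR-FRET, cell-free, antagonist format; 2 h incubation after dosing; DMSO = baseline; signal loss fitted; 25 uM duplicate primary, then conc. series.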

[12] = molecular target: bovine Estrogen Receptor (ER), ESR1 (gene 407238) (UniProt P49884); assay: NVS_NR_bER: NovaScreen (NVS) Nuclear Receptor Binding Assay for bovine Estrogen Receptor (ER) (AID 2283345);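 note: actives lower the bound radioligand count which means they displace the ER ligand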
In short: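 Bovine uterine membranes; tritiated or iodinated radioligand; competitive displacement; 18 h; scintillation read; DMSO negative control; 25 uM duplicates, then concentration series for actives.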

[13] = molecular target: chimpanzee Androgen Receptor (AR), AR (gene 747460) (UniProt O97775); assay: NVS_NR_cAR: NovaScreen (NVS) Nuclear Receptor Binding Assay for chimpanzee Androgen Receptor (AR) (AID 2283346);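 note: radioligand displacement from AR measured by scintillation counting in a cell-free assay; a loss of bound radioligand signal versus DMSO counts as binding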
In short: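 Cell-free competition binding with insect-cell (Sf9/Sf21) extracted chimpanzee AR; scintillation signal from lysate at 72 h. Screened in duplicate at 25 uM, then concentration-response for actives; fitting relative to DMSO.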

[14] = system: guinea pig Histamine Receptor (H2), gene 100729734; assay: NVS_GPCR_gH2: NovaScreen (NVS) G Protein-Coupled Receptor Assay for guinea pig Histamine Receptor (H2) (AID 2283342)
In short: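 Radioligand displacement on guinea pig striatal membranes, 1 h after dosing, filter-based scintillation counting; loss of signal versus DMSO. Single-point screen at 25 uM in duplicate, then concentration-response up to 50 uM.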

[15] = molecular target: Bile acid receptor (Homo sapiens) (UniProt Q96RI1); assay: NVS_NR_hFXR_Antagonist: NovaScreen (NVS) Nuclear Receptor Binding Assay for human Farnesoid X Receptor Antagonism (FXR) (AID 2283350)
In short: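 Cell-free TR-FRET ligand-binding read-out on human FXR (NR1H4) in antagonist mode, measured 1 h after dosing. Primary screen in duplicate at 25 uM, actives retested in concentration series; signal loss scored versus DMSO.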

[16] = molecular target: Retinoic acid receptor alpha (Homo sapiens) (UniProt P10276); assay: NVS_NR_hRARa_Agonist: NovaScreen (NVS) Nuclear Receptor Binding Assay for human Retinoic Acid Alpha Receptor Agonism (RAR) (AID 2283361)
In short: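 Readout is time-resolved fluorescence resonance energy transfer after a 2 h exposure of cell-free extracted receptor protein. Initial testing used 25 uM in duplicate, with concentration-response follow-up for active chemicals.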

[17] = molecular target: rat Glycine Receptor, Strychnine-sensitive (GlyRStrySens), Glra1 (gene 25674) (UniProt P07727); assay: NVS_LGIC_rGlyRStrySens: NovaScreen (NVS) Ligand-Gated Ion Channel Assay for rat Glycine Receptor, Strychnine-sensitive (GlyRStrySens) (AID 2283341)
In short: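 Radioligand displacement on rat spinal cord membranes, 1 hr, filter scintillation read-out. Single-concentration duplicate screen at 25 uM; chemicals meeting threshold (e.g., 30% inhibition) rerun in concentration-response up to 50 uM. Loss of binding fitted versus DMSO.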

Measured: AC50

Chain of bovine Estrogen Receptor (ER), ESR1 (gene 407238) (P49884 whole entry, looked up): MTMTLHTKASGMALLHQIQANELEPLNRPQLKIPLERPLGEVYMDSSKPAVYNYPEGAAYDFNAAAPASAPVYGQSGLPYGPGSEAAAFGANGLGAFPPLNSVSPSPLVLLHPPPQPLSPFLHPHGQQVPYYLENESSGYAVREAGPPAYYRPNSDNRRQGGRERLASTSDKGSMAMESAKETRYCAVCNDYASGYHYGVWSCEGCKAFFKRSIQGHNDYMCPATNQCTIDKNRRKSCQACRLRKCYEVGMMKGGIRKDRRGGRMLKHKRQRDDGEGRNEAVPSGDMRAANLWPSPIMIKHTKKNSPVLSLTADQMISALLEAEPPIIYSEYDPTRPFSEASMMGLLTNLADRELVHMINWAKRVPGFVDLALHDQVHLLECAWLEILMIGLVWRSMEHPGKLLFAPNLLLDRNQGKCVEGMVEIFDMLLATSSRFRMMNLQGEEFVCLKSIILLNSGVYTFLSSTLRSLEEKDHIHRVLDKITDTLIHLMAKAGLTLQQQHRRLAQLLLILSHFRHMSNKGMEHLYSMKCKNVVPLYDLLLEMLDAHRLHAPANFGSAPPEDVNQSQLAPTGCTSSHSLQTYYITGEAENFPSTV
Chain of Retinoic acid receptor alpha (Homo sapiens) (P10276 whole entry, looked up): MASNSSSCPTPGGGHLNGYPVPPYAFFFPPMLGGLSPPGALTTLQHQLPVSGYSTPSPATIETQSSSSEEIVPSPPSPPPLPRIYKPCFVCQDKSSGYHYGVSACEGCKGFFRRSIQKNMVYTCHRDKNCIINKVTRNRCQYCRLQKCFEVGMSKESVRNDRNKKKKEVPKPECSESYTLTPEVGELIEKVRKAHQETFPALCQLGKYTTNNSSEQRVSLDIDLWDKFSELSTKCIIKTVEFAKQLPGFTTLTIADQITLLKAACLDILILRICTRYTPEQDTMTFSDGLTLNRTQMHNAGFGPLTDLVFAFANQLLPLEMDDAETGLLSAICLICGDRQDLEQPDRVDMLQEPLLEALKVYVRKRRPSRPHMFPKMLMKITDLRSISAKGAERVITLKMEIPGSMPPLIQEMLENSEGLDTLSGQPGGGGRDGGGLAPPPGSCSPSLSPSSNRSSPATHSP
Chain of bovine Gamma-Aminobutyric Acid Type A Receptor Agonist (GABAR Agonist), GABRA1 (gene 780973) (P08219 whole entry, looked up): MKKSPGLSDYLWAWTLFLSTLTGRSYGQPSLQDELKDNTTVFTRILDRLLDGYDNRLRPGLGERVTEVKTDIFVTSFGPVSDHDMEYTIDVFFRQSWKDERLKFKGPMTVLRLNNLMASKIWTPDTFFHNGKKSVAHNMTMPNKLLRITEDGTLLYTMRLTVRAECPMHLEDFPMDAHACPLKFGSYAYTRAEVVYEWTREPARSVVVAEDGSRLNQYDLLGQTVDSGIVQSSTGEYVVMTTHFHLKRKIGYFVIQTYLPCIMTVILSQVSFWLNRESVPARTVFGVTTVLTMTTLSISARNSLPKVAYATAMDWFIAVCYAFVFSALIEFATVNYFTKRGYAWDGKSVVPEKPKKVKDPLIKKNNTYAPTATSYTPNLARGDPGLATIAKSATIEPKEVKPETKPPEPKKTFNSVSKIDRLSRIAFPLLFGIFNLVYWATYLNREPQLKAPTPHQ
Chain of chimpanzee Androgen Receptor (AR), AR (gene 747460) (O97775 whole entry, looked up): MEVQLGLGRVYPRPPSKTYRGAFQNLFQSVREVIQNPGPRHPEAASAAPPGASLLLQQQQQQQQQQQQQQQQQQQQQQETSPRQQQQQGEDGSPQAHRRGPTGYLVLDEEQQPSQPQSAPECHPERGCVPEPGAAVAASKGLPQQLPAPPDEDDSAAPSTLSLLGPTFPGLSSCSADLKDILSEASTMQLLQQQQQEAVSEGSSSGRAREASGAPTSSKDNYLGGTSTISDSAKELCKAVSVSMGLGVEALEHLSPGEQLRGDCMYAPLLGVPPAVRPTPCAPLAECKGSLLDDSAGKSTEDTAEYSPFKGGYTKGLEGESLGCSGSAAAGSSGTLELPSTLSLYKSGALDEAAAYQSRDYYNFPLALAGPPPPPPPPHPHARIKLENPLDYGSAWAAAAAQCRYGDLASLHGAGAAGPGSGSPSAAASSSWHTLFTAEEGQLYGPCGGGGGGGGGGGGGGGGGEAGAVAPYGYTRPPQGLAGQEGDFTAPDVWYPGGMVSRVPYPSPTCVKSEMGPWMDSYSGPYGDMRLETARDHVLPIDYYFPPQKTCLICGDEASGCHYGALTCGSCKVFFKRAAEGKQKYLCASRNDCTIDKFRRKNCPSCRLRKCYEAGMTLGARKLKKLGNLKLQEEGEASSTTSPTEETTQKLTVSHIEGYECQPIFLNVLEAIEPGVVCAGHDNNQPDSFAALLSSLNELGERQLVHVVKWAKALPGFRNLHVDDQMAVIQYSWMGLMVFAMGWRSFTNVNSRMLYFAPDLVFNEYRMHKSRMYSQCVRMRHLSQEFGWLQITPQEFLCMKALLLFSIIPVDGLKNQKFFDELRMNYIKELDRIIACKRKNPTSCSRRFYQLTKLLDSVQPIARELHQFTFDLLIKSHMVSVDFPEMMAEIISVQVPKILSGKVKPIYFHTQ
Chain of human Constitutive Androstane Receptor (CAR), NR1I3 (gene 9970) (Q14994 whole entry, looked up): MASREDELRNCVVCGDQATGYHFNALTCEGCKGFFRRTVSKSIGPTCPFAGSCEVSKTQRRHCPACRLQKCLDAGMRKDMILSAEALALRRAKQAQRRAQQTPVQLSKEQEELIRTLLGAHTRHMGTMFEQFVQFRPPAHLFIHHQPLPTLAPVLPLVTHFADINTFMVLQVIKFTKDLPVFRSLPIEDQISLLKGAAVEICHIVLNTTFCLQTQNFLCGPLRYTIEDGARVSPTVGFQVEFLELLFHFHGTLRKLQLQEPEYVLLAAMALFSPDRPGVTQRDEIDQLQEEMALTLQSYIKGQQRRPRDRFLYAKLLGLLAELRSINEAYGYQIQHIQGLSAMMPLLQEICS
Chain of Androgen Receptor/SRC-1 Co-activator, AR (gene 367) (P10275 whole entry, looked up, the tested form may be a part): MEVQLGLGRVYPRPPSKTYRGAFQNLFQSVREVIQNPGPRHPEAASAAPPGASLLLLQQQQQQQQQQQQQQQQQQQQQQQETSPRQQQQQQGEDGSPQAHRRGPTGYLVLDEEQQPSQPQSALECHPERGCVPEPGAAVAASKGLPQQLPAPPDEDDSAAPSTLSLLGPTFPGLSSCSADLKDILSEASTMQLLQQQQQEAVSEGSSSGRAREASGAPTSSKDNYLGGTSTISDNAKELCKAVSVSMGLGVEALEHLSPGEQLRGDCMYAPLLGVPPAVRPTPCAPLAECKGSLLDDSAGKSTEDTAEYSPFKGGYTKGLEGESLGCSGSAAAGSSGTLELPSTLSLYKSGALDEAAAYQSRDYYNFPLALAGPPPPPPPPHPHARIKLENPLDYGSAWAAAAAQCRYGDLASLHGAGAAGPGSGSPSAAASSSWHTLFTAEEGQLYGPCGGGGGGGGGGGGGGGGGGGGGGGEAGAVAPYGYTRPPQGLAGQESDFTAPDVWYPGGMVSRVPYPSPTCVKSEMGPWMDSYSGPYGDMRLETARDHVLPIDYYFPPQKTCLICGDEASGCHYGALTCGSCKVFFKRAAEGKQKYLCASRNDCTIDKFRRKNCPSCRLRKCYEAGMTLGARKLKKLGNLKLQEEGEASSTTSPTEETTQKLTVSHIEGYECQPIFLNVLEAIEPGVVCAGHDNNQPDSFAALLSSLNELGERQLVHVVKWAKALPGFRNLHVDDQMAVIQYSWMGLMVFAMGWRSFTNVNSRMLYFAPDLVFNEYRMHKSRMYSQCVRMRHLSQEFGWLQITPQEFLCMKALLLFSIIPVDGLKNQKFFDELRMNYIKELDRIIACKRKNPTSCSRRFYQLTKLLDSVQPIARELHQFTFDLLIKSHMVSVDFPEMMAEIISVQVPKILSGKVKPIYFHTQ
Chain of Estrogen receptor beta (Homo sapiens) (Q92731 whole entry, looked up, the tested form may be a part): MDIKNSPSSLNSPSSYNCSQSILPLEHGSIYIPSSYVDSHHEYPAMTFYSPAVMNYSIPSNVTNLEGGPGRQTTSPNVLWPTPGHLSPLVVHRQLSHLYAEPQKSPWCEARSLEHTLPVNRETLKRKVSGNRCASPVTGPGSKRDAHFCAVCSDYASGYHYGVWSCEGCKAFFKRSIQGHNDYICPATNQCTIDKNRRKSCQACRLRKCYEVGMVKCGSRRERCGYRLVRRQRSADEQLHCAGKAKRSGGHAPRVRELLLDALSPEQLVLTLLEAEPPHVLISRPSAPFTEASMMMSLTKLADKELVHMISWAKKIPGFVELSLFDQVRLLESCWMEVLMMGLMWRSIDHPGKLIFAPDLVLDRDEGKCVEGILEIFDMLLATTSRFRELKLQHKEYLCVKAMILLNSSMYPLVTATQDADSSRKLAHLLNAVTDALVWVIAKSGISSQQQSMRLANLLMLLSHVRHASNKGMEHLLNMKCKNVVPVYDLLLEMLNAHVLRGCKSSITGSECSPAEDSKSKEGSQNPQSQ
Chain of human Peroxisome Proliferator-activated Receptor alpha (PPARa), PPARA (gene 5465) (Q07869 whole entry, looked up): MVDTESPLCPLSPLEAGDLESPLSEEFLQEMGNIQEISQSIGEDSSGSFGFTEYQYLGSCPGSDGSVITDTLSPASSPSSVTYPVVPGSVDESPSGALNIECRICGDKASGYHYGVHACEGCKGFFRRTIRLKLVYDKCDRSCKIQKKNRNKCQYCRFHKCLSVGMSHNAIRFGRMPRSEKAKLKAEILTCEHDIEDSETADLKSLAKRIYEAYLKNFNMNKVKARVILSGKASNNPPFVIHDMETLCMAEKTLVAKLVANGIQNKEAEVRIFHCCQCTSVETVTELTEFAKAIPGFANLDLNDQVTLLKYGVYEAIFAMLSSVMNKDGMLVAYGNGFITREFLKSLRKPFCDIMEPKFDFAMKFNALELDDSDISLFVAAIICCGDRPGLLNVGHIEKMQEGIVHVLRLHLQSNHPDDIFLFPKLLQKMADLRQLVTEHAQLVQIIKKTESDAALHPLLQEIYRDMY

Cn1cc[nH]c1=S
inactive: NCBI gene 100848466 | [1] | [2] | [3] | [4] | PGR (gene 5241)

CCc1ccc(O)c(C(C)(C)C)c1
inactive: [5] | [6] | [2] | [3] | [4] | [7] | PGR (gene 5241)

CCCCCCOC(=O)CC(CC(=O)OCCCCCC)(OC(=O)CCC)C(=O)OCCCCCC
inactive: [5] | [2] | [3] | [8] | [4] | [9]

CCCC(CCC)C(=O)O
inactive: [6] | [2]

CCc1cccc(CC)c1N
inactive: [1] | [2] | [3] | [4] | PGR (gene 5241)
active: [6] 10 µM

Cc1nc(-c2ccccn2)ncc1C(=O)Nn1cc(C)c2cc(F)ccc21
inactive: [10] | [2] | [3] | [8] | [4] | [11]

Cc1cccc(O)c1C
inactive: [12] | [6] | [2] | [3] | [4]

c1ccc2c(c1)-c1cccc3c1c-2cc1ccccc13
inactive: [13] | [1] | [2] | [3] | [4]

Nc1ccn([C@@H]2O[C@H](CO)[C@@H](O)[C@@H]2O)c(=O)n1
active: [6] 22.5 µM
inactive: [2]

O=C(O)c1ccc2c(c1)nc(C(=O)NC1CCN(C3CC3)CC1)n2Cc1cc(-c2ccc(Cl)s2)on1
inactive: [10] | [2] | [3] | [4] | [9] | [7]

O=C(O)c1cccc(C[C@@H]2COc3ccc(OCc4nc5cc(F)ccc5s4)cc3[C@@H]2O)c1
active: [13] 20.8 µM
inactive: [12] | [1] | [2] | [4] | [7]

Cc1nccn1-c1ccc(Sc2cccc(C3(C(N)=O)CCOCC3)c2)cc1
inactive: [14] | [2] | [3] | [7]
active: NCBI gene 100848466 7.1 µM | [4] 20.9 µM | [9] 32.3 µM | PGR (gene 5241) 6.18 µM

CCOC(N)=O
inactive: [1] | [2]

COS(C)(=O)=O
inactive: [12] | [6] | [2]

C=CCc1cc(S(=O)(=O)c2ccc(O)c(CC=C)c2)ccc1O
inactive: NCBI gene 100848466 | [6] | [1] | [2] | [3] | [4]
active: [12] 19.1 µM | [13] 33.1 µM | [6] 12.5 µM | [15] 18.2 µM | [8] 82.7 µM | [7] 25 µM

CCCCCCCCCC
inactive: [12] | [2] | [3] | [4] | PGR (gene 5241)

NC(=O)N1c2ccccc2C=Cc2ccccc21
inactive: [5] | [12] | [1] | [2] | [3] | [4] | [11] | PGR (gene 5241)

OC[C@H]1O[C@@H]2O[C@H]3[C@H](O)[C@@H](O)[C@@H](O[C@H]4[C@H](O)[C@@H](O)[C@@H](O[C@H]5[C@H](O)[C@@H](O)[C@@H](O[C@H]6[C@H](O)[C@@H](O)[C@@H](O[C@H]7[C@H](O)[C@@H](O)[C@@H](O[C@H]1[C@H](O)[C@H]2O)O[C@@H]7CO)O[C@@H]6CO)O[C@@H]5CO)O[C@@H]4CO)O[C@@H]3CO
inactive: [1] | [2] | [3] | [4]
active: [12] 1.18 µM | [6] 0.472 µM

COc1cc(C(C)C)c2c(c1)S(=O)(=O)N(COc1cc(=O)n3cccc(OCCN4CCCCC4)c3n1)C2=O
inactive: [6] | [1] | [2] | [11] | [7] | [16]
active: [14] 3.13 µM | [8] 18.1 µM

Cc1ncc([C@@H](CCCCCCc2ccc3c(n2)NCCC3)CC(=O)O)cn1
inactive: [1] | [2] | [3] | [4] | [7]
active: [14] 25 µM

CC(C)C(=O)Nc1ccc([N+](=O)[O-])c(C(F)(F)F)c1
inactive: NCBI gene 100848466 | [6] | [1] | [2] | [3] | [7]

OC(Cn1cncn1)(Cn1cncn1)c1ccc(F)cc1F
inactive: [5] | [2] | [4]

O=C1CN(N=Cc2ccc([N+](=O)[O-])o2)C(=O)N1
inactive: [5] | [2]

NNC(=O)c1ccncc1
inactive: [6] | [1] | [2] | [3] | [4]

CCCCCCCC1CCC(=O)O1 (centres undefined)
inactive: [17] | [2] | [3] | [4]

CCCCCCCCCCCCCCCCOS(=O)(=O)O
inactive: [10] | [2] | [3] | [8] | [4] | [7]

CCn1nc(C)c2c1C(=O)NCC(c1ccc(O)cc1)=N2
inactive: [14] | [2] | [3] | [4]

OCC(CO)(CO)CO
inactive: [12] | [2] | [3] | [4] | [9]
active: [6] 3.49 µM

O=c1[nH]cnc2c1ncn2[C@H]1CC[C@@H](CO)O1
inactive: [10] | [1] | [2]
